The results in this text go back to PubChem BioAssay (NCI).

Molecules are shown by their SMILES. Where “and” joins values, the source holds several entries; their conditions need not be identical. Equal values may be shown once. Compounds without any hit were thinned out: in the full panel of roughly 83,000, 20% have a hit.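 The endpoint reported here, percent growth, reads 100 for growth as untreated, 0 for no net growth and -100 for all cells dead.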 Calls of active or inactive are those of the source. How the source made its calls: active means growth percent below 10; inactive means the rest.

Test systems include HCT-15 colon; HT29 colon; SNB-75 CNS; SNB-19 CNS; U251 CNS; PC-3 prostate; SK-MEL-5 melanoma; UACC-62 melanoma; LOX IMVI melanoma; SK-MEL-28 melanoma; SK-MEL-2 melanoma; EKVX NSCLC; SN12C renal; UO-31 renal; TK-10 renal; ACHN renal; CAKI-1 renal; A498 renal; CCRF-CEM leukemia; MOLT-4 leukemia.
Assay in all cases: NCI-60 one-dose screen, 48 h (100 = growth as untreated, 0 = no growth, -100 = all killed)
Common to all, as to settings: 10 µM unless noted

Consider `CCN1CCN(CC(=O)Nc2nc3ccc(NCc4ccc(C)cc4)cc3s2)CC1`, for which the growth in the assay on HCT-15 colon was 1.79% (active); with HT29 colon, 14.5% (inactive); with SNB-75 CNS it was 91.6% (inactive); in the assay on SNB-19 CNS, 81.6% (inactive); with U251 CNS, 60.2% (inactive); with PC-3 prostate, 56% (inactive). Also, the growth is 40.7% (inactive) with SK-MEL-5 melanoma; -57.1% (active) in the assay with UACC-62 melanoma; -42.4% (active) in the assay with LOX IMVI melanoma; 53.4% (inactive) with SK-MEL-28 melanoma; 75.8% (inactive) with SK-MEL-2 melanoma; 72.6% (inactive) in the assay with EKVX NSCLC. Moreover, the growth with SN12C renal was 63.3% (inactive); in the assay on UO-31 renal it was 61.6% (inactive); in the assay on TK-10 renal, 93.6% (inactive); in the assay with ACHN renal it was 85.6% (inactive); with CAKI-1 renal, 50.7% (inactive); in the assay with A498 renal it was 94% (inactive). Further, the growth in the assay with CCRF-CEM leukemia was 55.8% (inactive); in the assay on MOLT-4 leukemia, 50.5% (inactive).
With `CC(C)(C)c1cc(C(C)(C)c2ccccc2)cc(Cc2cc(C(C)(C)c3ccccc3)cc(C(C)(C)C)c2O)c1O`, the growth in the assay on HCT-15 colon is 95.8% (inactive); in the assay with HT29 colon, 93.3% (inactive); in the assay on SNB-75 CNS, 94.5% (inactive); with SNB-19 CNS, 106% (inactive); with U251 CNS it was 94.3% (inactive); with PC-3 prostate, 74.9% (inactive). Also, the growth with SK-MEL-5 melanoma is 97.4% (inactive); in the assay with UACC-62 melanoma, 92.3% (inactive); in the assay on LOX IMVI melanoma, 89.5% (inactive); in the assay with SK-MEL-28 melanoma, 106% (inactive); in the assay with SK-MEL-2 melanoma, 72.1% (inactive); in the assay on EKVX NSCLC, 110% (inactive). Besides, the growth in the assay on SN12C renal was 95.7% (inactive); with UO-31 renal, 80.9% (inactive); in the assay with TK-10 renal, 98.1% (inactive); in the assay with ACHN renal, 102% (inactive); in the assay on CAKI-1 renal it was 104% (inactive); in the assay on A498 renal, 125% (inactive). The growth in the assay on CCRF-CEM leukemia was 66.1% (inactive); in the assay on MOLT-4 leukemia, 54.4% (inactive).
For the compound `O=C(CCl)N(O)c1ccc(/C=C/c2ccccc2)cc1`, the growth in the assay on HCT-15 colon is 78.3% (inactive) and 66.3% (inactive); with HT29 colon, 73.1% (inactive) and 38.7% (inactive); in the assay on SNB-75 CNS it was 95.9% (inactive) and 96.3% (inactive); in the assay with SNB-19 CNS, 90.1% (inactive) and 86.7% (inactive); in the assay with U251 CNS, 81.5% (inactive) and 73.5% (inactive); in the assay with PC-3 prostate, 85.7% (inactive) and 86.6% (inactive). The growth in the assay with SK-MEL-5 melanoma is 68.6% (inactive) and 65.3% (inactive); in the assay on UACC-62 melanoma, 74.6% (inactive) and 72.2% (inactive); in the assay on LOX IMVI melanoma, 46.8% (inactive) and 36.1% (inactive); with SK-MEL-28 melanoma it was 107% (inactive) and 112% (inactive); with SK-MEL-2 melanoma, 88.1% (inactive) and 77.7% (inactive); with EKVX NSCLC it was 81.7% (inactive). In addition, the growth in the assay with SN12C renal is 63.3% (inactive) and 48.8% (inactive); in the assay on UO-31 renal, 66.4% (inactive) and 65.2% (inactive); in the assay on TK-10 renal it was 89.7% (inactive) and 81.1% (inactive); in the assay with ACHN renal, 97.8% (inactive) and 87.6% (inactive); in the assay on CAKI-1 renal it was 95.3% (inactive) and 91.1% (inactive); in the assay with A498 renal, 69.2% (inactive) and 87.1% (inactive). Besides, the growth with CCRF-CEM leukemia was -4.68% (active) and 10.3% (inactive); in the assay with MOLT-4 leukemia it was 7.08% (active) and 12.4% (inactive).
Consider `COC(=O)c1nc(-c2ccc(C)cc2)oc1Sc1ccc(C)cc1`, for which the growth in the assay with HCT-15 colon is 86.8% (inactive); in the assay with HT29 colon it was 102% (inactive); in the assay with SNB-75 CNS, 79.3% (inactive); in the assay on SNB-19 CNS, 101% (inactive); with U251 CNS it was 94.3% (inactive); in the assay on PC-3 prostate, 78.4% (inactive). For the same compound, the growth in the assay with SK-MEL-5 melanoma was 105% (inactive); in the assay with UACC-62 melanoma it was 76.9% (inactive); in the assay with LOX IMVI melanoma, 93.5% (inactive); with SK-MEL-28 melanoma it was 106% (inactive); in the assay on SK-MEL-2 melanoma, 104% (inactive); with EKVX NSCLC, 105% (inactive). The growth is 96% (inactive) with SN12C renal; 82.6% (inactive) in the assay on UO-31 renal; 106% (inactive) in the assay on TK-10 renal; 96.1% (inactive) with ACHN renal; 95% (inactive) in the assay with CAKI-1 renal; 130% (inactive) in the assay with A498 renal. Further, the values for the growth in the assay on CCRF-CEM leukemia and in the assay with MOLT-4 leukemia were 86.9% (inactive) and 71.7% (inactive), respectively.
`COc1cc(F)c(/C=C/c2cc(/C=C/c3cc(OC)c(OC)cc3F)n(-c3cc(F)cc(F)c3)n2)cc1OC`: the growth was 11.5% (inactive) with HCT-15 colon; 22.9% (inactive) with HT29 colon; 105% (inactive) with SNB-75 CNS; 56.7% (inactive) with SNB-19 CNS; -1.48% (active) in the assay with U251 CNS; 10.4% (inactive) in the assay with PC-3 prostate. In addition, the growth in the assay on SK-MEL-5 melanoma is 23.6% (inactive); in the assay with UACC-62 melanoma, 26.8% (inactive); in the assay on LOX IMVI melanoma it was 18.6% (inactive); with SK-MEL-28 melanoma, -28.1% (active); with SK-MEL-2 melanoma it was 59.5% (inactive); with EKVX NSCLC it was 57.7% (inactive). Besides, the growth is 72.5% (inactive) in the assay with SN12C renal; 85.4% (inactive) with UO-31 renal; 68.9% (inactive) in the assay with TK-10 renal; 117% (inactive) in the assay with ACHN renal; 98.5% (inactive) in the assay on CAKI-1 renal; 92.4% (inactive) in the assay on A498 renal. For the same compound, the growth in the assay with CCRF-CEM leukemia was 51.9% (inactive); in the assay on MOLT-4 leukemia it was 71.5% (inactive).
`O=C(NNc1ccccc1)c1ncc[nH]1`: the growth with HCT-15 colon was 34.8% (inactive); in the assay on HT29 colon it was 54.9% (inactive); in the assay on SNB-75 CNS, 85.2% (inactive); with SNB-19 CNS, 96.5% (inactive); in the assay on U251 CNS, 78.6% (inactive); in the assay with PC-3 prostate, 71.9% (inactive). Besides, the growth in the assay on SK-MEL-5 melanoma is 85% (inactive); in the assay with UACC-62 melanoma, 10.9% (inactive); with LOX IMVI melanoma it was 1.27% (active); in the assay with SK-MEL-28 melanoma, 40.7% (inactive); with SK-MEL-2 melanoma it was 78.2% (inactive); with EKVX NSCLC it was 60.2% (inactive). The growth was 72% (inactive) in the assay on SN12C renal; 12.3% (inactive) with UO-31 renal; 77.9% (inactive) in the assay on TK-10 renal; 14.5% (inactive) in the assay with ACHN renal; 3.43% (active) in the assay on CAKI-1 renal; 98.3% (inactive) with A498 renal. The growth was 32.7% (inactive) with CCRF-CEM leukemia and 27.3% (inactive) in the assay on MOLT-4 leukemia.
Take `CC(=O)N1N=C(c2ccc(Nc3nc(Nc4ccc(F)cc4)nc(Nc4ccc(F)cc4)n3)cc2)CC1c1ccccc1` (stereo not given): the growth with HCT-15 colon is 89.3% (inactive); in the assay on HT29 colon it was 96.3% (inactive); with SNB-75 CNS, 80.1% (inactive); with SNB-19 CNS, 77.3% (inactive); in the assay with U251 CNS it was 85.5% (inactive); in the assay on PC-3 prostate, 70% (inactive). Besides, the growth is 69.6% (inactive) with SK-MEL-5 melanoma; 95.4% (inactive) in the assay on UACC-62 melanoma; 103% (inactive) with LOX IMVI melanoma; 97.5% (inactive) in the assay on SK-MEL-28 melanoma; 59.9% (inactive) in the assay on SK-MEL-2 melanoma; 105% (inactive) in the assay with EKVX NSCLC. Moreover, the growth in the assay with SN12C renal is 112% (inactive); with UO-31 renal, 80.2% (inactive); in the assay on TK-10 renal, 97.6% (inactive); with ACHN renal it was 84.6% (inactive); in the assay with CAKI-1 renal it was 114% (inactive); with A498 renal, 85.5% (inactive). For the same compound, the growth with CCRF-CEM leukemia was -14.7% (active); with MOLT-4 leukemia, 70.2% (inactive).
